# Experimental data: PubChem BioAssay AID430 (Sanford-Burnham Center for Chemical Genomics, 2006)
# Among all 63,000 compounds or so, about 1,100 (1.7%) were called active. The sample holds actives, similar compounds and a random draw of the others, so the mix is not that of the screen. Rule as the data show it: active = cytotoxicity above about 50%; inactive = the rest. Measured potencies and affinities stand elsewhere.
# Assay: cytotoxicity in HPDE-C7 cells, cell-based, fluorescence, HTS (AID 430);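 also: cells exposed to compound for 48 hours before viability readout; 0% = vehicle and 100% = reference cytotoxic drug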
# Settings: HPDE-C7 pancreatic duct cells viability, at 10 µM, hits give high values
row,Structure (SMILES),cytotoxicity
1,NC(=O)CSc1nnc(Cn2c(=O)sc3ccccc32)n1-c1ccccc1,3.5% (inactive)
2,Cc1cc(C(C)(C)C)oc1C(=O)N1CCN(C(=O)c2oc(C(C)(C)C)cc2C)CC1,4% (inactive)
3,Oc1ccccc1-c1cc(C(F)(F)C(F)F)[nH]n1,-15.5% (inactive)
4,O=C(O)c1ccc(CNC(=O)c2ccc(Br)o2)cc1,0.5% (inactive)
5,O=C(Oc1cccc(Oc2ccccc2)c1)N1CCOCC1,-6.3% (inactive)
6,COc1ccccc1C(=O)OCC(=O)Nc1ccc(OC(F)F)cc1,5.1% (inactive)
7,CC1(C)Cc2c(C#N)c(SCc3ccccc3)nc(N3CCOCC3)c2CO1,18.9% (inactive)
8,O=C(C1Cc2ccccc2O1)N1CCCCC1 (centres undefined),-12.6% (inactive)
9,N#Cc1nc(-c2ccc(OCc3ccc(Cl)cc3)cc2)oc1NCc1cccnc1,53.4% (active)
10,CCn1c(=O)cc(OCC(=O)N2CCCC2)c2ccccc21,-3% (inactive)
11,COc1ccc(C(=O)N2CCN(C(=O)c3cc(OC)c(OC)c(OC)c3)CC2)cc1,5.9% (inactive)
12,COc1cccc2[nH]c3c(N4CCN(Cc5ccc6c(c5)OCO6)CC4)ncnc3c12,47.6% (inactive)
13,O=C(Nc1ccc2oc(-c3ccccc3)nc2c1)c1cccnc1,18.1% (inactive)
14,CN1CCN(C(=O)c2ccc3ccccc3c2)CC1,-15.3% (inactive)
15,CC1=C(C(=O)Nc2ccccc2)C(c2ccncc2)C(C#N)=C(SCC(=O)NC2CC2)N1 (centres undefined),-16.3% (inactive)
16,Cc1ccc(-c2cn3cccnc3n2)cc1NC(=O)c1c(-c2ccccc2Cl)noc1C,40.2% (inactive)
17,COc1ccc(C)cc1NC(=O)COCC(=O)O,-11.8% (inactive)
18,Cc1ccnc(Sc2nc3c(c(=O)[nH]c(=O)n3C)n2CCCc2ccccc2)n1,-9.5% (inactive)
19,COC(=O)c1ccc(CSc2nc(N3CCOCC3)c3c(c2C#N)CC(C)(C)OC3)o1,16.6% (inactive)
20,CCOC(=O)c1ccccc1NC(=O)Cn1c(-c2nonc2N)nc2ccccc21,67.8% (active)

row,Structure (SMILES),cytotoxicity
1,Cc1cc(O)c(-c2cc(C(=O)Nc3ccc(S(=O)(=O)N4CCOCC4)cc3)[nH]n2)cc1C,1% (inactive)
2,COc1ccc(/C(O)=C2/C(=O)C(=O)N(Cc3cccnc3)C2c2ccccn2)cc1 (centres undefined),-4.2% (inactive)
3,Cc1cnc(NC(=O)CSc2ncc(-c3ccccc3)n2Cc2ccco2)s1,-1% (inactive)
4,COc1ccccc1NS(=O)(=O)c1ccc(NC(C)=O)cc1,-0.5% (inactive)
5,COc1cccc(CNC(=O)Cn2cccc2)c1,-4.3% (inactive)
6,CNc1cc(C)nc(-n2nc(C)cc2C)n1,-0.2% (inactive)
7,CN(C)c1ccc(C(=O)Nc2nnc(-c3ccc(Cl)cc3)o2)cc1,31.7% (inactive)
8,O=C(Nc1nc(-c2cccs2)cs1)c1ccc(S(=O)(=O)N2CCCCC2)cc1,-6.2% (inactive)
9,CCN(CCCNC(=O)CC(C(=O)N1CCc2ccccc21)n1ccnc1)c1ccccc1 (centres undefined),-6.9% (inactive)
10,O=C(CN1CCN(Cc2ccccc2)CC1)Nc1ccc(Cl)cn1,3.5% (inactive)
11,CCn1c(-c2ccco2)nc2ccccc21,6.2% (inactive)
12,Cc1csc(NC(=O)CSc2nc(C)nc3c2c(=O)n(C)c(=O)n3C)n1,-1.2% (inactive)
13,COc1ccc(-c2cc(=O)n(-c3nc4ccccc4[nH]3)[nH]2)cc1,35% (inactive)
14,Cc1nc(SCC#N)c2c3c(sc2n1)CCC3,-19% (inactive)
15,CCCc1nc2sc3c(SCC(=O)NCc4ccco4)ncnc3c2c2c1CCC2,59% (active)
16,O=C(c1cc(-c2ccncc2)nc2ccc(Br)cc12)N1CCN(c2ccccn2)CC1,12.7% (inactive)
17,N#Cc1c(NC(=O)c2ccc(Br)o2)n(-c2ccccc2)c2nc3ccccc3nc12,54.7% (active)
18,CCOC(=O)c1sc(NC(=O)c2ccco2)nc1-c1ccccc1,-8.2% (inactive)
19,O=C(Nc1nc(-c2ccc(Cl)s2)cs1)c1cccs1,12.2% (inactive)
20,Cc1cc(C)n(-c2nnc3n2N=C(c2c[nH]c4ccccc24)CS3)n1,51.3% (active)

row,Structure (SMILES),cytotoxicity
1,Cc1ccc(CCNC(=O)NC(C)(C)C)cc1,-6.5% (inactive)
2,COc1cccc(C(=O)Nc2ccc(-c3nc4ccccc4o3)c(O)c2)c1,15.3% (inactive)
3,CCC(=O)Nc1nnc(SCC(=O)Nc2ccc(F)cc2)s1,2.1% (inactive)
4,Cc1ccc(-c2cc(-c3ccc(C)o3)nc(N)c2C#N)cc1,20.9% (inactive)
5,CN1/C(=C\C(=O)c2ccco2)C(C)(C)c2ccccc21,-14.9% (inactive)
6,Cc1ccc2[nH]c(=O)c(CN(CCN3CCOCC3)C(=O)Nc3ccc(F)cc3)cc2c1,1.9% (inactive)
7,COC(=O)c1cc2ccsc2n1Cc1nc(-c2ccc(OC)cc2)oc1C,-7% (inactive)
8,Cn1nnc(NC(=O)c2ccccc2F)n1,-4.8% (inactive)
9,O=C(CCCn1c(=S)[nH]c2ccccc2c1=O)N1CCOCC1,-24.3% (inactive)
10,COc1cccc(C(=O)Nc2ccc(C)cc2)c1,-1.9% (inactive)
11,COc1ccc(CN2C(=O)CCC2(C)C(=O)NC2CCCCC2)c(OC)c1 (centres undefined),-3.1% (inactive)
12,Cc1cccc(N2CCN(C(=O)c3cn(C)c(=O)c4c3c3ccccc3n4C)CC2)c1C,53.7% (active)
13,COc1ccc(-c2nnc(NC(=O)c3ccc(S(=O)(=O)N4COCC4(C)C)cc3)o2)cc1,28.7% (inactive)
14,CCOc1c(OC)cccc1C1CC(=O)Nc2cc3c(cc21)OCCO3 (centres undefined),13.7% (inactive)
15,O=C(Cc1ccc2c(c1)OCCO2)c1c(O)cc(O)cc1O,60.9% (active)
16,COCCN(C(=O)Cc1cccs1)c1nnc(-c2cccnc2)s1,-0.4% (inactive)
17,O=C(Nc1ccc(N2CCCCC2)cc1)c1ccc(F)cc1,23.5% (inactive)
18,CCOC(=O)C1=C(C)NC(SCC(=O)Nc2nc(C)cs2)=C(C#N)C1c1cccs1 (centres undefined),78.9% (active)
19,Cn1nc(-c2ccc(Cl)cc2)c2cc(C(=O)NCCCN3CCCC3)sc21,69.7% (active)
